Results: PubChem BioAssay (NCATS)
Several values for one entry are separate records, joined by “and”; a condition that tells them apart may be missing. Equal entries are not always repeated. Inconclusive results are not listed. A call without a number means that no potency is given here. The source holds several records for some structures; these can differ, active in one and inactive in another. Values without a mark were called inactive. Activity calls are given as the source filed them. The call rests on the fitted dose curve; in most records, active means well fitted inhibition curve with a large enough effect; inconclusive means small, poorly fitted or top-dose-only effect; inactive means flat fitted curve, though single readings scatter.

Experiments:
PC49 = experiment: qHTS profiling for inhibitors of Plasmodium falciparum proliferation (AID 504749); conditions: P. falciparum in erythrocytes, SYBR Green DNA, 72 h; series mostly up to 28.7 µM
In short: (§1)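 Each compound contacts P. falciparum-infected red blood cells for 72 h at 37 C; lysis buffer (Tris, EDTA, saponin, Triton X, SYBR Green I) is added and fluorescence measured next morning; values normalized to controls.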

W2 = experiment: as above; conditions: P. falciparum in erythrocytes, SYBR Green DNA, 72 h; series mostly up to 28.7 µM
In short: as §1

CRL-7250 [1] = experiment: Cytotoxic Profiling of Annotated Libraries Using Quantitative High-Throughput Screening (AID 1296008); conditions: Five cell lines viability, CellTiter-Glo ATP luminescence, 48-72 h; max response: hits give low values; further: potency means the concentration at half of the fitted maximal effect
In short: (§2)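 Cells exposed to compounds for 48 or 72 hr at 37 degrees Celsius. Viability read as ATP-coupled luminescence with CellTiter-Glo after 10 min at room temperature.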

HaCat [2] = experiment: as above; conditions: Five cell lines viability, CellTiter-Glo ATP luminescence, 48-72 h; max response: hits give low values
In short: as §2

KB-3-1 = experiment: as above; conditions: Five cell lines viability, CellTiter-Glo ATP luminescence, 48-72 h; max response: hits give low values
In short: as §2

NIH3T3 [3] = experiment: as above; conditions: Five cell lines viability, CellTiter-Glo ATP luminescence, 48-72 h; max response: hits give low values
In short: as §2

CRL-7250 [4] = experiment: qHTS assay to identify novel small-molecules to repurpose for Merkel cell carcinoma treatment (AID 1296009); conditions: MCC and control cell lines, CellTiter-Glo viability, 72 h; at 44.8 µM (top of the series) unless noted; further: potency means the concentration at half of the fitted maximal effect
In short: (§3)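 Dose-response viability screen; 72 hr exposure at 37 degree celsius; CellTiter-Glo added, 10 min room temperature, luminescence read; RLUs scaled between no-cell and DMSO wells.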

MCC-13 = experiment: as above; conditions: MCC and control cell lines, CellTiter-Glo viability, 72 h; series mostly up to 46 µM
In short: as §3

MCC-26 = experiment: as above; conditions: MCC and control cell lines, CellTiter-Glo viability, 72 h; series mostly up to 46 µM
In short: as §3

MKL-1 = experiment: as above; conditions: MCC and control cell lines, CellTiter-Glo viability, 72 h; series mostly up to 46 µM
In short: as §3

MKL-2 = experiment: as above; conditions: MCC and control cell lines, CellTiter-Glo viability, 72 h; series mostly up to 46 µM
In short: as §3

UISO = experiment: as above; conditions: MCC and control cell lines, CellTiter-Glo viability, 72 h; series mostly up to 46 µM
In short: as §3

HACAT [5] = experiment: as above; conditions: MCC and control cell lines, CellTiter-Glo viability, 72 h; at 44.8 µM (top of the series) unless noted
In short: as §3

HEK293 = experiment: Cytotoxic Profiling of Annotated Libraries Using Quantitative High-Throughput Screening (AID 1296008); conditions: Five cell lines viability, CellTiter-Glo ATP luminescence, 48-72 h; max response: hits give low values; further: potency means the concentration at half of the fitted maximal effect
In short: as §2

HEK293T = experiment: qHTS assay to identify novel small-molecules to repurpose for Merkel cell carcinoma treatment (AID 1296009); conditions: MCC and control cell lines, CellTiter-Glo viability, 72 h; at 44.8 µM (top of the series) unless noted; further: potency means the concentration at half of the fitted maximal effect
In short: as §3

NIH3T3 [6] = experiment: as above; conditions: MCC and control cell lines, CellTiter-Glo viability, 72 h; at 44.8 µM (top of the series) unless noted
In short: as §3

SC27B = experiment: qHTS profiling for inhibitors of Plasmodium falciparum proliferation (AID 504749); conditions: P. falciparum in erythrocytes, SYBR Green DNA, 72 h; series mostly up to 28.7 µM
In short: as §1

TAB109 = experiment: as above; conditions: P. falciparum in erythrocytes, SYBR Green DNA, 72 h; series mostly up to 28.7 µM
In short: as §1

TAB113 = experiment: as above; conditions: P. falciparum in erythrocytes, SYBR Green DNA, 72 h; series mostly up to 28.7 µM
In short: as §1

TAB165 = experiment: as above; conditions: P. falciparum in erythrocytes, SYBR Green DNA, 72 h; series mostly up to 28.7 µM
In short: as §1
Further: nearly all actives have a fitted effect of over 60% in size.

CC(=O)OCC1=C(C(=O)O)N2C(=O)[C@@H](N)[C@@H]2SC1
Potency (PC49): inactive
Potency (W2): inactive
outcome (CRL-7250 [1]): inactive
max response (HaCat [2]): -5.82%
max response (KB-3-1): 0.594%
max response (NIH3T3 [3]): -7.48%
outcome (CRL-7250 [4]): inactive
Potency (MCC-13): inactive
Potency (MCC-26): inactive
Potency (MKL-1): inactive
Potency (MKL-2): inactive
Potency (UISO): inactive

COc1ccc(CC2NCCc3cc(OC)c(OC)cc32)cc1OC (centres undefined)
max response (CRL-7250 [1]): -3.56%
outcome (HaCat [2]): inactive
max response (KB-3-1): -3.69%
max response (NIH3T3 [3]): -2.7%
outcome (HACAT [5]): inactive
Potency (MCC-13): inactive
Potency (MCC-26): inactive
Potency (MKL-1): inactive
Potency (MKL-2): inactive
Potency (UISO): inactive

Cc1c(N)nc([C@H](CC(N)=O)NC[C@@H](N)C(N)=O)nc1C(=O)N[C@H](C(=O)N[C@@H](C)[C@H](O)[C@@H](C)C(=O)N[C@@H](C(=O)NCCc1nc(-c2nc(C(=O)NCCC[S+](C)C)cs2)cs1)[C@@H](C)O)C(O[C@H]1O[C@H](CO)[C@H](O)[C@@H](O)[C@@H]1O[C@H]1O[C@H](CO)[C@@H](O)[C@H](OC(N)=O)[C@H]1O)c1cnc[nH]1 (some centres undefined)
Potency (CRL-7250 [1]): 10.5 µM (active)
Potency (HEK293): 0.526 µM (active)
Potency (NIH3T3 [3]): 1.18 µM (active)
Potency (MKL-2): inactive

CC(O)=C(C#N)C(=O)Nc1cc(Br)ccc1Br
max response (CRL-7250 [1]): 1.28%
max response (HEK293): -1.81%
outcome (KB-3-1): inactive
max response (NIH3T3 [3]): -15.7%
Potency (MCC-13): inactive
Potency (MCC-26): inactive
Potency (MKL-1): inactive
Potency (UISO): inactive

O=C(O)COc1nc(Cl)c(Cl)cc1Cl
max response (CRL-7250 [1]): -6.6%
max response (HEK293): -3.5%
max response (KB-3-1): -16.3%
max response (NIH3T3 [3]): -4.26%
Potency (MCC-13): inactive
Potency (MKL-1): inactive
Potency (MKL-2): inactive
Potency (UISO): inactive

OCCCBr
max response (CRL-7250 [1]): -6.12%
max response (HaCat [2]): -13%
max response (KB-3-1): -26.3%
max response (NIH3T3 [3]): -4.76%
outcome (HEK293T): inactive [at 92 µM]
Potency (MCC-13): inactive
Potency (MKL-1): inactive
Potency (MKL-2): inactive
Potency (UISO): inactive

O=C(NCC1CCOCC1)c1cnc(Nc2ccc(Cl)cc2Cl)nc1C(F)(F)F
max response (CRL-7250 [1]): 4.29% and -22.6%
max response (HaCat [2]): -8.57% and -14.9%
max response (KB-3-1): -20.4%
outcome (KB-3-1): inactive
max response (NIH3T3 [3]): -3.44% and -3.65%
Potency (MCC-13): inactive
Potency (MCC-26): inactive
Potency (MKL-1): inactive
Potency (MKL-2): inactive
Potency (UISO): inactive

CC(C)(O)C(=O)Nc1ccc([N+](=O)[O-])c(C(F)(F)F)c1
max response (CRL-7250 [1]): -26.4%
max response (HaCat [2]): -2.45%
max response (KB-3-1): -3.83%
outcome (NIH3T3 [3]): inactive
Potency (MCC-13): inactive
Potency (MCC-26): inactive
Potency (MKL-1): inactive
outcome (NIH3T3 [6]): inactive
Potency (UISO): inactive

O=c1cccc2n1CC1CNC[C@H]2C1
max response (CRL-7250 [1]): -0.274%
max response (HaCat [2]): -12.2%
outcome (KB-3-1): inactive
max response (NIH3T3 [3]): -3.34%
Potency (MCC-13): inactive
Potency (MCC-26): inactive
Potency (MKL-1): 14.8 µM (active)
Potency (MKL-2): 2.64 µM (active)
Potency (UISO): inactive

CCCCC(CC)COC(=O)c1ccccc1C(=O)OCC(CC)CCCC (centres undefined)
max response (CRL-7250 [1]): -5.66%
outcome (HaCat [2]): inactive
max response (KB-3-1): -15.4%
max response (NIH3T3 [3]): -8.2%
outcome (HACAT [5]): inactive [at 92 µM]
outcome (HEK293T): inactive [at 92 µM]
Potency (MCC-13): inactive
Potency (MCC-26): inactive
Potency (MKL-1): inactive
Potency (MKL-2): inactive
Potency (UISO): inactive

Cc1cc(O)ccc1Cl
Potency (PC49): inactive
Potency (SC27B): inactive
Potency (TAB109): inactive
Potency (TAB113): inactive
Potency (TAB165): inactive
Potency (W2): inactive
outcome (CRL-7250 [1]): inactive
max response (HaCat [2]): 2.83%
max response (KB-3-1): -3.49%
outcome (NIH3T3 [3]): inactive
outcome (CRL-7250 [4]): inactive
Potency (MCC-13): inactive
Potency (MCC-26): inactive
Potency (MKL-1): inactive
Potency (MKL-2): inactive
outcome (NIH3T3 [6]): inactive
Potency (UISO): inactive

CC(O)CN1CCN(CC(=O)[O-])CCN(CC(=O)[O-])CCN(CC(=O)[O-])CC1.[Gd+3] (centres undefined)
outcome (CRL-7250 [1]): inactive
max response (HaCat [2]): -14.5%
max response (KB-3-1): -2.15% and -0.0896%
max response (NIH3T3 [3]): -1.05%
outcome (CRL-7250 [4]): inactive
Potency (MCC-13): inactive
Potency (MCC-26): inactive
Potency (MKL-1): inactive
Potency (MKL-2): inactive
Potency (UISO): inactive

CC(C)(C)C(O)C(Oc1ccc(Cl)cc1)n1cncn1 (centres undefined)
outcome (CRL-7250 [1]): inactive
max response (HaCat [2]): 0.929%
max response (KB-3-1): -16.3%
max response (NIH3T3 [3]): 3.17%
outcome (CRL-7250 [4]): inactive [at 92 µM]
Potency (MCC-13): inactive
Potency (MCC-26): inactive

Cc1ccccc1-n1c(Cn2cnc3c(N)ncnc32)nc2cccc(C)c2c1=O
Potency (CRL-7250 [1]): 0.833 µM (active)
Potency (HaCat [2]): 0.59 µM (active)
max response (HaCat [2]): -10.3%
Potency (KB-3-1): 1.32 µM (active)
max response (KB-3-1): 0.515%
Potency (NIH3T3 [3]): 2.64 µM (active)
max response (NIH3T3 [3]): -1.65%
outcome (HEK293T): inactive
Potency (MCC-26): 6.62 µM (active)
Potency (UISO): 3.72 µM (active)

CN[C@@H](C)[C@H](O)c1ccccc1
max response (CRL-7250 [1]): -24.6%
max response (HaCat [2]): 1.69%
max response (KB-3-1): -0.943%
max response (NIH3T3 [3]): -5.73%
outcome (HEK293T): inactive
Potency (MCC-13): inactive
Potency (MCC-26): inactive
Potency (MKL-1): inactive
Potency (MKL-2): inactive
Potency (UISO): inactive

COc1ccc2c(c[n+](C)c3c4cc5c(cc4ccc23)OCO5)c1OC
Potency (CRL-7250 [1]): 16.6 µM (active)
Potency (HEK293): 2.96 µM (active)
Potency (KB-3-1): 26.4 µM (active)
Potency (MKL-1): 2.35 µM (active)
Potency (MKL-2): 0.743 µM (active)
